Test results reported in PubChem BioAssay (NCI).
About 83,000 compounds went through this panel and 20% of them were active in at least one assay; those are over-represented in the sample as a whole.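 Negative percent growth values reflect cell death: -40 means 40% of the cells present at the start died, and -100 means all died.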 A number with no mark means an inactive call. Activity calls are given as the source filed them. Rule for the calls: active = growth percent below 10; inactive = the rest.

Assays:
Test in all cases: NCI-60 one-dose screen, 48 h (100 = growth as untreated, 0 = no growth, -100 = all killed)
Settings in all cases: 10 µM unless noted
RPMI-8226 leukemia = system: RPMI-8226 leukemia
OVCAR-8 ovarian = system: OVCAR-8 ovarian
OVCAR-5 ovarian = system: OVCAR-5 ovarian
OVCAR-4 ovarian = system: OVCAR-4 ovarian
SK-OV-3 ovarian = system: SK-OV-3 ovarian
IGROV1 ovarian = system: IGROV1 ovarian
OVCAR-3 ovarian = system: OVCAR-3 ovarian
HS 578T breast = system: HS 578T breast
NCI/ADR-RES ovarian = system: NCI/ADR-RES ovarian
T-47D breast = system: T-47D breast
BT-549 breast = system: BT-549 breast
MDA-MB-435 melanoma = system: MDA-MB-435 melanoma
SW-620 colon = system: SW-620 colon
MCF7 breast = system: MCF7 breast
HCT-116 colon = system: HCT-116 colon
HCC-2998 colon = system: HCC-2998 colon
KM12 colon = system: KM12 colon
SR leukemia = system: SR leukemia

Row | SMILES | growth (RPMI-8226 leukemia) | growth (OVCAR-8 ovarian) | growth (OVCAR-5 ovarian) | growth (OVCAR-4 ovarian) [%] | growth (SK-OV-3 ovarian) | growth (IGROV1 ovarian) | growth (OVCAR-3 ovarian) | growth (HS 578T breast) | growth (NCI/ADR-RES ovarian) | growth (T-47D breast) | growth (BT-549 breast) | growth (MDA-MB-435 melanoma) | growth (SW-620 colon) | growth (MCF7 breast) | growth (HCT-116 colon) | growth (HCC-2998 colon) | growth (KM12 colon) | growth (SR leukemia)
1 | CC1=NNC(=O)C1CCC(=O)N/N=C(\C)c1ccc2ccccc2c1 (configuration not stated) | 107% | 102% | 77.2% | 117 | 126% | 92.6% | 105% | 114% | 94.3% | 146% | 118% | 86.5% | 103% | 98.9% | 92.7% | 107% | 98.9% | 
2 | NC(=S)N/N=C(/c1ccccc1)c1ccccc1N | 72.6% | 64.7% | 94.8% | 78.5 | 108% | 40.1% | 50.7% | 97.2% | 74.2% | 43.7% | 104% | 90.4% | 79.2% | 39.7% | 3.36% (active) | 113% | 98.9% | 
3 | COc1cc(C(=O)c2cnc(-c3ccc4cc[nH]c4c3)[nH]2)cc(OC)c1OC | -0.63% (active) |  | 32.2% | 39.3 | 23.5% | 26.3% | -34.2% (active) | 20.6% | 8.52% (active) | 59% | 42.9% | -28.4% (active) | 19.2% | 11.3% | -6.9% (active) | 6.12% (active) | -9.92% (active) | 6.26% (active)
4 | COc1ccc(/C=N/NC(=O)c2cccc3cc[nH]c23)cc1O | -19.4% (active) | 48.8% | 87.8% | 49.6 | 26.1% | 36.4% | 1.58% (active) | 15.2% | -7.64% (active) | 41.4% | 55.9% | -21.4% (active) | 29.8% | 8.85% (active) | 21.8% | 55.4% | 29.8% | 
5 | CC(=O)c1c(-c2ccc(OC(F)(F)F)cc2)nc2ccccn12 | 101% |  | 83.1% | 100 | 97.6% | 88.8% | 101% | 102% | 95.9% | 80.6% | 91.3% | 102% | 105% | 89.8% | 80.8% | 105% | 97% | 116%
6 | O=C1Nc2c(ccc(Cl)c2Cl)/C1=C/c1ccccn1 | 107% | 81% | 85.1% | 76.5 | 94% | 73.1% | 84.6% | 63.9% | 82.5% | 56.9% | 92.1% | 77.2% | 76.8% | 29% | 24.2% | 85.1% | 87.1% | 
7 | Nc1nnc(C(=O)c2cnc3n(c2=O)CCCCC3)s1 |  | 105% | 104% | 111 | 101% | 110% | 102% | 99.7% | 94.7% | 98.5% | 108% | 106% | 100% | 98.8% | 103% | 106% | 105% | 107%
8 | c1ccc(Cn2nc3c(c2-c2ccccc2)-c2oncc2CC3)cc1 |  | 86.8% | 107% | 87.5 | 115% | 110% | 106% |  | 84.1% |  | 88% | 89.2% | 106% | 82.5% | 94.2% | 97.8% | 99.6% | 72.4%
9 | NC(=O)c1cccc(-n2ccc3cc(NC(=O)Nc4cc(C(F)(F)F)cc(C(F)(F)F)c4)ccc32)n1 |  | 37.2% | 72.4% | 44 | 73.7% | 29.8% | 39.1% | 38.6% | 41.8% | 44.7% | 74.4% | 50.5% | 73.7% | 27.2% | 38% | 88.2% | 11.7% | 44.3%
10 | Cc1cc(C)n(Nc2nc3ccccc3[nH]c2=O)c(=O)c1C#N |  | 97.7% | 99.7% | 93.4 | 96.9% | 94.8% | 101% | 92.7% | 101% | 86% | 106% | 103% | 98.5% | 82.6% | 96.1% | 103% | 92.9% | 82.5%
11 | COc1ccc(-c2cnc(N)nc2-c2ccc(OC)cc2O)cc1 |  | 89.5% | 102% | 86.5 | 103% | 83.8% | 108% | 157% | 85.7% | 93.7% | 115% | 101% | 95.7% | 95.4% | 80.4% | 103% | 45.5% | 66.9%
12 | COc1cc(/C=C2\C(=O)N(Cc3ccc(Cl)cc3)c3ccccc32)cc(OC)c1OC | -31.7% (active) |  | 65.9% | 47.7 | 79.3% | 9.22% (active) | -49.6% (active) | -14.3% (active) | 21.4% |  | 9.56% (active) | 28.2% | -29.7% (active) | 8.81% (active) | -23.4% (active) | -28.5% (active) | 15.5% | -5.2% (active)
13 | O=C1Nc2ccccc2/C1=C\c1cccc(/C=C2/C(=O)Nc3ccccc32)n1 | -48.7% (active) | -6.07% (active) | -69.5% (active) | 11.6 | -88.6% (active) | -66.8% (active) | -89.6% (active) | -39.2% (active) | 16.1% | -51.6% (active) | -86.4% (active) | -73.6% (active) | -75.9% (active) | -69.9% (active) | -65.6% (active) | -84.1% (active) | -83.1% (active) | 
14 | Cc1cc2cc3cc(C)c(N)cc3[n+](C)c2cc1N | -1.31% (active) | 1.23% (active) | 46.2% | 10 | 26% | 16.1% | 1.65% (active) | 9.56% (active) | 48.5% | 8.77% (active) | 9.11% (active) | 9.46% (active) | 9.45% (active) | 8.32% (active) | 3.49% (active) | 9.7% (active) | 5.06% (active) | 
15 | NS(=O)(=O)c1cccc(NC(=O)C(=O)C2C(=O)Nc3ccccc32)c1 (configuration not stated) | 47.7% | 106% | 96% |  | 106% | 76.4% | 96.6% | 101% | 97.5% | 112% | 109% | 96.8% | 94.5% | 109% | 93.3% | 104% | 103% | 
16 | CCNNC(=O)[C@@H]1[C@H](c2cc(OC)c(OC)c(OC)c2)c2cc3c(cc2[C@H](O)[C@H]1CO)OCO3 | 32.8% | -13.3% (active) | 33.6% | 35.2 | 1.47% (active) | 20.8% | -47.8% (active) | 23.1% | -13.7% (active) | 80.6% | -27.2% (active) | -26.9% (active) | 20.5% | 10.2% | 0.945% (active) | 6.02% (active) | -5.82% (active) | 
17 | CCCN=C(N)c1ccc(NC(=O)c2ccc(C(=O)Nc3ccc(C(N)=NCCC)cc3)cc2)cc1 | 90.6% | 95.7% | 94.8% | 99.7 | 95.6% | 96.6% | 102% | 102% | 98.4% | 77.6% | 93.9% | 90.2% | 104% | 87.8% | 92.2% | 109% | 95.5% | 
18 | COc1ccc(-n2cc(-c3cc(OC)c(OC)c(OC)c3)n(C(C)=O)c2=O)cc1 | 123% | 91.8% | 78.3% | 79.9 | 94.6% | 107% | 108% | 92.3% | 100% | 77.2% | 100% | 84.3% | 98.1% | 71.5% | 94% | 108% | 85% | 
